According to PubChem BioAssay AID1159580 (chemical genetic matrix, 2015):
About 2,000 (36%) of roughly 5,500 compounds were called active. Not shown: some 18% with an inconclusive outcome. No stated cut-off is given here; in the data, active means normalized growth mostly below about 0.91 (no sharp cut-off); inconclusive means no clear call, values can overlap the other calls; inactive means mostly above about 0.92. The list shows a part of the results.

Test: chemical genetic growth profiling, strain panel (AID 1159580);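 further: tested at 20 µM; growth read once vehicle control cultures reached saturation at 30 °C; 1 = growth at the plate median or of vehicle wells; lower values mean less growth of the strain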
Conditions: growth OD
[1] = S. cerevisiae deletion strains, locus YAR019C, strain CDC15, active compounds read low
[2] = S. cerevisiae deletion strains, locus YBL105C, strain PKC1, active compounds read low
[3] = S. cerevisiae deletion strains, locus YBR135W, strain CKS1, active compounds read low
[4] = S. cerevisiae deletion strains, locus YBR136W, strain MEC1, active compounds read low
[5] = S. cerevisiae deletion strains, locus YBR160W, strain CDC28, active compounds read low
[6] = S. cerevisiae deletion strains, locus YDL017W, strain CDC7, active compounds read low
[7] = S. cerevisiae deletion strains, locus YDL028C, strain MPS1, active compounds read low
[8] = S. cerevisiae deletion strains, locus YDL101C, strain DUN1, active compounds read low
[9] = S. cerevisiae deletion strains, locus YDL108W, strain KIN28, active compounds read low
[10] = S. cerevisiae deletion strains, locus YDL132W, strain cdc53, active compounds read low
[11] = S. cerevisiae deletion strains, locus YDL214C, strain PRR2, active compounds read low
[12] = S. cerevisiae deletion strains, locus YDR052C, strain DBF4, active compounds read low
[13] = S. cerevisiae deletion strains, locus YDR054C, strain cdc34, active compounds read low
[14] = S. cerevisiae deletion strains, locus YDR226W, strain ADK1, active compounds read low
[15] = S. cerevisiae deletion strains, locus YDR477W, strain SNF1, active compounds read low
[16] = S. cerevisiae deletion strains, locus YER123W, strain YCK3, active compounds read low
[17] = S. cerevisiae deletion strains, locus YER133W, strain GLC7, active compounds read low
[18] = S. cerevisiae deletion strains, locus YFL009W, strain cdc4, active compounds read low
[19] = S. cerevisiae deletion strains, locus YFL029C, strain CAK1, active compounds read low
[20] = S. cerevisiae deletion strains, locus YFR003C, strain YPI1, active compounds read low
[21] = S. cerevisiae deletion strains, locus YFR019W, strain FAB1, active compounds read low
[22] = S. cerevisiae deletion strains, locus YFR028C, strain CDC14, active compounds read low
[23] = S. cerevisiae deletion strains, locus YGR040W, strain KSS1, active compounds read low
[24] = S. cerevisiae deletion strains, locus YGR052W, strain FMP48, active compounds read low
[25] = S. cerevisiae deletion strains, locus YGR092W, strain DBF2, active compounds read low
[26] = S. cerevisiae deletion strains, locus YHR030C, strain SLT2, active compounds read low
[27] = S. cerevisiae deletion strains, locus YHR079C, strain IRE1, active compounds read low
[28] = S. cerevisiae deletion strains, locus YHR082C, strain KSP1, active compounds read low
[29] = S. cerevisiae deletion strains, locus YHR205W, strain SCH9, active compounds read low
[30] = S. cerevisiae deletion strains, locus YIL147C, strain SLN1, active compounds read low
[31] = S. cerevisiae deletion strains, locus YJL095W, strain BCK1, active compounds read low
[32] = S. cerevisiae deletion strains, locus YJL128C, strain PBS2, active compounds read low
[33] = S. cerevisiae deletion strains, locus YJL157C, strain FAR1, active compounds read low
[34] = S. cerevisiae deletion strains, locus YJR016C, strain ILV3, active compounds read low
[35] = S. cerevisiae deletion strains, locus YJR066W, strain TOR1 (second series), active compounds read low
[36] = S. cerevisiae deletion strains, locus YJR066W, strain TOR1, active compounds read low
[37] = S. cerevisiae deletion strains, locus YKL048C, strain ELM1, active compounds read low
[38] = S. cerevisiae deletion strains, locus YKL067W, strain YNK1, active compounds read low
[39] = S. cerevisiae deletion strains, locus YKL101W, strain HSL1, active compounds read low
[40] = S. cerevisiae deletion strains, locus YKL193C, strain SDS22, active compounds read low
[41] = S. cerevisiae deletion strains, locus YKL203C, strain TOR2, active compounds read low
[42] = S. cerevisiae deletion strains, locus YLR113W, strain HOG1, active compounds read low
[43] = S. cerevisiae deletion strains, locus YLR133W, strain CKI1, active compounds read low
[44] = S. cerevisiae deletion strains, locus YLR403W, strain SFP1, active compounds read low
[45] = S. cerevisiae deletion strains, locus YML070W, strain DAK1, active compounds read low
[46] = S. cerevisiae deletion strains, locus YMR001C, strain CDC5, active compounds read low
[47] = S. cerevisiae deletion strains, locus YMR205C, strain PFK2 (second series), active compounds read low
[48] = S. cerevisiae deletion strains, locus YMR277W, strain FCP1, active compounds read low
[49] = S. cerevisiae deletion strains, locus YNL006W, strain LST8, active compounds read low
[50] = S. cerevisiae deletion strains, locus YNL020C, strain ARK1, active compounds read low
[51] = S. cerevisiae deletion strains, locus YNL161W, strain CBK1, active compounds read low
[52] = S. cerevisiae deletion strains, locus YNL183C, strain NPR1, active compounds read low
[53] = S. cerevisiae deletion strains, locus YNL207W, strain RIO2, active compounds read low
[54] = S. cerevisiae deletion strains, locus YNL222W, strain SSU72, active compounds read low
[55] = S. cerevisiae deletion strains, locus YNL307C, strain MCK1 (second series), active compounds read low
[56] = S. cerevisiae deletion strains, locus YOL078W, strain AVO1, active compounds read low
[57] = S. cerevisiae deletion strains, locus YOL136C, strain PFK27, active compounds read low
[58] = S. cerevisiae deletion strains, locus YOR061W, strain CKA2, active compounds read low
[59] = S. cerevisiae deletion strains, locus YOR119C, strain RIO1, active compounds read low
[60] = S. cerevisiae deletion strains, locus YOR231W, strain MKK1, active compounds read low
[61] = S. cerevisiae deletion strains, locus YOR329C, strain SCD5, active compounds read low
[62] = S. cerevisiae deletion strains, locus YPL031C, strain PHO85, active compounds read low
[63] = S. cerevisiae deletion strains, locus YPL153C, strain RAD53, active compounds read low
[64] = S. cerevisiae deletion strains, locus YPL204W, strain HRR25, active compounds read low
[65] = S. cerevisiae deletion strains, locus YPL209C, strain IPL1, active compounds read low
[66] = S. cerevisiae deletion strains, locus YPL256C, strain CLN2, active compounds read low
[67] = S. cerevisiae deletion strains, locus YPR025C, strain CCL1, active compounds read low
[68] = S. cerevisiae deletion strains, locus YPR106W, strain ISR1, active compounds read low
[69] = S. cerevisiae deletion strains, locus YPR111W, strain DBF20, active compounds read low
[70] = S. cerevisiae deletion strains, strain NNK1, active compounds read low
[71] = S. cerevisiae deletion strains, strain TSCII, active compounds read low
[72] = S. cerevisiae deletion strains, locus YAL013W, strain DEP1, active compounds read low
[73] = S. cerevisiae deletion strains, locus YBR229C, strain ROT2, active compounds read low
[74] = S. cerevisiae deletion strains, locus YDR150W, strain NUM1, active compounds read low
[75] = S. cerevisiae deletion strains, locus YEL061C, strain CIN8, active compounds read low
[76] = S. cerevisiae deletion strains, locus YGR078C, strain PAC10, active compounds read low
[77] = S. cerevisiae deletion strains, locus YHR087W, strain rtc3, active compounds read low
[78] = S. cerevisiae deletion strains, locus YJR043C, strain POL32, active compounds read low
[79] = S. cerevisiae deletion strains, locus YJR075W, strain HOC1, active compounds read low
[80] = S. cerevisiae deletion strains, locus YLR039C, strain RIC1, active compounds read low
[81] = S. cerevisiae deletion strains, locus YLR058C, strain SHM2 (second series), active compounds read low
[82] = S. cerevisiae deletion strains, locus YLR085C, strain ARP6, active compounds read low
[83] = S. cerevisiae deletion strains, locus YLR262C, strain YPT6, active compounds read low
[84] = S. cerevisiae deletion strains, locus YML094W, strain GIM5, active compounds read low
[85] = S. cerevisiae deletion strains, locus YMR219W, strain ESC1, active compounds read low
[86] = S. cerevisiae deletion strains, locus YMR263W, strain SAP30, active compounds read low
[87] = S. cerevisiae deletion strains, locus YNL153C, strain GIM3, active compounds read low
[88] = S. cerevisiae deletion strains, locus YNL298W, strain CLA4 (second series), active compounds read low
[89] = S. cerevisiae deletion strains, locus YNL322C, strain KRE1, active compounds read low
[90] = S. cerevisiae deletion strains, locus YNR030W, strain Alg12, active compounds read low
[91] = S. cerevisiae deletion strains, locus YPL055C, strain LGE1, active compounds read low
[92] = S. cerevisiae deletion strains, locus YPL241C, strain CIN2, active compounds read low
[93] = S. cerevisiae deletion strains, locus YPR135W, strain CTF4, active compounds read low

Measured: normalized growth

N#C/C(=N/Nc1ccc(F)cc1)S(=O)(=O)c1ccc(Cl)cc1
inactive: [1] 0.976 | [2] 0.97 | [3] 0.965 | [4] 0.969 | [5] 0.965 | [6] 0.972 | [7] 0.971 | [8] 0.974 | [9] 0.957 | [10] 0.966 | [11] 0.94 | [12] 0.964 | [13] 0.976 | [14] 0.963 | [15] 0.961 | [16] 0.922 | [17] 0.968 | [18] 0.978 | [19] 0.973 | [20] 0.974 | [21] 0.912 | [22] 0.959 | [23] 0.94 | [24] 0.952 | [25] 0.912 | [26] 0.982 | [27] 0.993 | [28] 0.994 | [29] 0.907 | [30] 0.976 | [31] 0.926 | [32] 0.942 | [33] 0.953 | [34] 0.977 | [35] 0.924 | [36] 0.996 | [37] 0.932 | [38] 0.96 | [39] 0.93 | [40] 0.978 | [41] 0.99 | [42] 0.941 | [43] 0.942 | [44] 0.899 | [45] 0.939 | [46] 0.975 | [47] 0.96 | [48] 0.979 | [49] 0.989 | [50] 0.946 | [51] 0.966 | [52] 0.988 | [53] 0.969 | [54] 0.977 | [55] 0.912 | [56] 0.97 | [57] 0.905 | [58] 0.979 | [59] 0.998 | [60] 0.953 | [61] 0.975 | [62] 0.954 | [63] 0.956 | [64] 0.904 | [65] 0.975 | [66] 1.01 | [67] 0.974 | [68] 0.975 | [69] 0.969 | [70] 0.972 | [71] 0.966

CCOC(=O)CNc1ccc(F)cc1
inactive: [72] 0.995 | [73] 0.989 | [8] 1.02 | S. cerevisiae deletion strains, locus YDL134C, strain PPH21, active compounds read low 0.977 | [74] 1.02 | [75] 1.01 | [76] 0.991 | [26] 0.989 | [77] 1.01 | S. cerevisiae deletion strains, locus YJL187C, strain SWE1, active compounds read low 1 | [78] 0.988 | [79] 0.99 | [80] 0.953 | [81] 0.983 | [82] 0.986 | [83] 0.975 | [84] 1.04 | [85] 0.997 | [86] 0.983 | S. cerevisiae deletion strains, locus YNL128W, strain TEP1, active compounds read low 0.98 | [87] 1.01 | [88] 0.974 | [89] 0.999 | [90] 1.03 | [91] 1.02 | [92] 0.977 | [93] 0.965

C/C(=C\C(=O)Nc1ccc(F)cc1)Nc1ccc(F)cc1
inactive: [72] 1 | [73] 1.01 | S. cerevisiae deletion strains, locus YCL061C, strain MRC1, active compounds read low 1.04 | [8] 1.05 | [74] 1.04 | [75] 0.973 | [76] 1.03 | S. cerevisiae deletion strains, locus YGR229C, strain SMI1, active compounds read low 0.979 | [26] 1.02 | [77] 0.971 | [78] 1.02 | [79] 1 | S. cerevisiae deletion strains, locus YKL190W, strain CNB1, active compounds read low 1.01 | [80] 1.05 | [81] 0.998 | [82] 0.975 | [83] 0.989 | [84] 0.982 | [85] 1 | [86] 1.01 | [87] 1.04 | [88] 1 | [89] 1 | [90] 1 | S. cerevisiae deletion strains, locus YOL006C, strain TOP1, active compounds read low 1.04 | [91] 0.976 | [92] 0.999 | [93] 1.05 | S. cerevisiae strains, strain wild type, active compounds read low 1

CC(C)(C)c1ccc(N/N=C(\C#N)C(N)=O)cc1
active: [1] 0.111 | [2] 0.0972 | [3] 0.109 | [4] 0.109 | [5] 0.114 | [6] 0.0979 | [7] 0.117 | [8] 0.115 | [9] 0.11 | [10] 0.142 | [11] 0.114 | [12] 0.146 | [13] 0.107 | [14] 0.117 | [15] 0.103 | [16] 0.104 | [17] 0.133 | [18] 0.105 | [19] 0.11 | [20] 0.0948 | [21] 0.103 | [22] 0.108 | [23] 0.108 | [24] 0.145 | [25] 0.101 | [26] 0.189 | [27] 0.214 | [28] 0.225 | [29] 0.000939 | [30] 0.107 | [31] 0.166 | [32] 0.0973 | [33] 0.112 | [34] 0.101 | [35] 0.0973 | [36] 0.207 | [37] 0.134 | [38] 0.118 | [39] 0.103 | [40] 0.109 | [41] 0.112 | [42] 0.212 | [43] 0.0995 | [44] 0.00739 | [45] 0.116 | [46] 0.112 | [47] 0.0978 | [48] 0.105 | [49] 0.0902 | [50] 0.0965 | [51] 0.112 | [52] 0.135 | [53] 0.102 | [54] 0.107 | [55] 0.109 | [56] 0.108 | [57] 0.122 | [58] 0.092 | [59] 0.119 | [60] 0.249 | [61] 0.101 | [62] 0.103 | [63] 0.0998 | [64] 0.108 | [65] 0.0972 | [66] 0.243 | [67] 0.112 | [68] 0.107 | [69] 0.131 | [70] 0.105 | [71] 0.106
